Experimental data: PubChem BioAssay AID1159580 (chemical genetic matrix, 2015)
“And” between values parts separate entries of the source, which are not always exact repeats. Identical values can stand only once. Among all 5,500 compounds or so, about 2,000 (36%) were called active. Another 18% or so got no clear call; they are omitted. Cut-off read from the data, not from the text of the source: active = normalized growth mostly below about 0.91 (no sharp cut-off); inconclusive = no clear call, values can overlap the other calls; inactive = mostly above about 0.92. Some of the results follow.

Assay: chemical genetic growth profiling, strain panel (AID 1159580);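 note: tested at 20 µM; growth read once vehicle control cultures reached saturation at 30 °C; 1 = growth at the plate median or of vehicle wells; lower values mean less growth of the strain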
Details: S. cerevisiae deletion strains, growth OD

Measured: normalized growth

C[C@]12C=CC(=O)C=C1CCC1C2CC[C@]2(C)C(=O)CCC12 (stereo partly drawn)
inactive: locus YAL021C, strain ccr4, stronger effect = lower value 0.97 | locus YAL026C, strain drs2, stronger effect = lower value 0.983 | locus YAL030W, strain snc1, stronger effect = lower value 0.976 | locus YBL061C, strain skt5, stronger effect = lower value 0.971 | locus YBR009C, strain hhf1, stronger effect = lower value 0.966 | locus YBR021W, strain FUR4, stronger effect = lower value 0.986 | locus YBR023C, strain chs3, stronger effect = lower value 0.979 | locus YBR171W, strain sec66, stronger effect = lower value 0.987 | locus YBR229C, strain ROT2, stronger effect = lower value 0.992 | locus YBR231C, strain swc5, stronger effect = lower value 0.982 | locus YBR279W, strain paf1, stronger effect = lower value 0.982 | locus YCL011C, strain gbp2, stronger effect = lower value 0.988 | locus YCL016C, strain dcc1, stronger effect = lower value 0.976 | locus YCL029C, strain bik1, stronger effect = lower value 0.992 | locus YCL061C, strain MRC1, stronger effect = lower value 0.972 | locus YCL069W, strain vba3, stronger effect = lower value 0.981 | locus YCR088W, strain abp1, stronger effect = lower value 0.98 | locus YDL005C, strain med2, stronger effect = lower value 0.977 | locus YDL035C, strain GPR1, stronger effect = lower value 1.03 | locus YDL040C, strain nat1, stronger effect = lower value 0.985 | locus YDL074C, strain BRE1, stronger effect = lower value 1.01 | locus YDL101C, strain DUN1, stronger effect = lower value 1.01 | locus YDL134C, strain PPH21, stronger effect = lower value 1.01 | locus YDL185W, strain tfp1, stronger effect = lower value 1 | locus YDL192W, strain arf1, stronger effect = lower value 0.981 | locus YDR001C, strain nth1, stronger effect = lower value 0.984 | locus YDR069C, strain doa4, stronger effect = lower value 0.978 | locus YDR101C, strain arx1, stronger effect = lower value 0.981 | locus YDR137W, strain rgp1, stronger effect = lower value 1.04 | locus YDR150W, strain NUM1, stronger effect = lower value 1.01 | locus YDR159W, strain sac3, stronger effect = lower value 0.928 | locus YDR162C, strain NBP2, stronger effect = lower value 1.03 | locus YDR195W, strain ref2 0.935 | locus YDR297W, strain sur2, stronger effect = lower value 0.972 | locus YDR318W, strain mcm21, stronger effect = lower value 0.992 | locus YDR334W, strain swr1, stronger effect = lower value 0.976 | locus YDR335W, strain msn5, stronger effect = lower value 0.988 | locus YDR388W, stronger effect = lower value 0.981 | locus YDR392W, strain spt3, stronger effect = lower value 0.877 | locus YDR502C, strain sam2, stronger effect = lower value 0.976 | locus YEL003W, strain gim4, stronger effect = lower value 0.988 | locus YEL037C, strain rad23, stronger effect = lower value 0.989 | locus YEL061C, strain CIN8 (second series), stronger effect = lower value 0.988 | locus YEL061C, strain CIN8, stronger effect = lower value 0.995 | locus YER015W, strain faa2, stronger effect = lower value 0.981 | locus YER016W, strain bim1, stronger effect = lower value 0.981 | locus YER110C, stronger effect = lower value 0.984 | locus YER111C, strain swi4, stronger effect = lower value 0.986 | locus YER155C, strain BEM2 (second series), stronger effect = lower value 0.949 | locus YER155C, strain BEM2, stronger effect = lower value 0.979 | locus YER167W, strain BCK2, stronger effect = lower value 0.986 | locus YFR010W, strain ubp6, stronger effect = lower value 0.988 | locus YGL078C, strain dbp3, stronger effect = lower value 0.986 | locus YGL086W, strain mad1, stronger effect = lower value 0.983 | locus YGL167C, strain pmr1, stronger effect = lower value 0.976 | locus YGL173C, strain kem1, stronger effect = lower value 0.98 | locus YGL227W, strain vid30, stronger effect = lower value 0.984 | locus YGL240W, strain doc1, stronger effect = lower value 0.926 | locus YGL248W, strain PDE1, stronger effect = lower value 0.995 | locus YGL253W, strain hxk2, stronger effect = lower value 0.987 | locus YGR078C, strain PAC10, stronger effect = lower value 1.02 | locus YGR135W, strain pre9, stronger effect = lower value 0.996 | locus YGR229C, strain SMI1, stronger effect = lower value 1.07 | locus YGR252W, strain gcn5, stronger effect = lower value 0.988 | locus YHR013C, strain ard1, stronger effect = lower value 0.951 | locus YHR027C, strain rpn1, stronger effect = lower value 0.99 | locus YHR030C, strain SLT2, stronger effect = lower value 1.01 and 0.976 | locus YHR079C, strain IRE1 (second series), stronger effect = lower value 0.987 | locus YHR079C, strain IRE1, stronger effect = lower value 0.978 | locus YHR094C, strain hxt1, stronger effect = lower value 0.981 | locus YHR129C, strain ARP1, stronger effect = lower value 1 | locus YHR142W, strain chs7, stronger effect = lower value 0.995 | locus YHR200W, strain rpn10, stronger effect = lower value 0.976 | locus YIL066C, strain RNR3, stronger effect = lower value 1.01 | locus YIL073C, strain SPO22, stronger effect = lower value 1.04 | locus YIL125W, strain kgd1, stronger effect = lower value 0.975 | locus YIR030C, strain dcg1, stronger effect = lower value 0.992 | locus YJL092W, strain hpr5, stronger effect = lower value 0.985 | locus YJL095W, strain BCK1 (second series), stronger effect = lower value 0.98 | locus YJL095W, strain BCK1, stronger effect = lower value 1 and 0.98 | locus YJL115W, strain asf1, stronger effect = lower value 0.977 | locus YJL129C, strain trk1, stronger effect = lower value 0.985 | locus YJL134W, strain LCB3, stronger effect = lower value 1.01 | locus YJL154C, strain vps35, stronger effect = lower value 0.998 | locus YJL164C, strain tpk1, stronger effect = lower value 0.976 | locus YJL166W, strain qcr8, stronger effect = lower value 0.957 | locus YJL168C, strain set2, stronger effect = lower value 0.978 | locus YJL187C, strain SWE1 (second series), stronger effect = lower value 1.02 | locus YJL187C, strain SWE1, stronger effect = lower value 0.979 | locus YJR043C, strain POL32, stronger effect = lower value 1.03 | locus YJR066W, strain TOR1, stronger effect = lower value 0.937 | locus YKL009W, strain mrt4, stronger effect = lower value 1 | locus YKL068W, stronger effect = lower value 1 | locus YKL085W, strain MDH1 (second series), stronger effect = lower value 0.993 | locus YKL085W, strain MDH1, stronger effect = lower value 0.993 | locus YKL160W, strain elf1, stronger effect = lower value 0.985 | locus YKR001C, strain vps1, stronger effect = lower value 0.986 | locus YKR026C, strain gcn3, stronger effect = lower value 0.962 | locus YKR091W, strain srl3, stronger effect = lower value 0.976 | locus YLL001W, strain dnm1, stronger effect = lower value 0.969 | locus YLL026W, stronger effect = lower value 0.981 | locus YLL041C, strain sdh2, stronger effect = lower value 0.981 | locus YLR027C, strain aat2, stronger effect = lower value 0.984 | locus YLR039C, strain RIC1, stronger effect = lower value 1.27 | locus YLR058C, strain SHM2, stronger effect = lower value 0.993 | locus YLR102C, strain apc9, stronger effect = lower value 0.997 | locus YLR113W, strain HOG1, stronger effect = lower value 0.966 | locus YLR221C, strain rsa3, stronger effect = lower value 0.977 | locus YLR258W, strain gsy2, stronger effect = lower value 0.973 | locus YLR262C, strain YPT6 (second series), stronger effect = lower value 1.05 | locus YLR262C, strain YPT6, stronger effect = lower value 1.23 | locus YLR268W, strain sec22, stronger effect = lower value 0.997 | locus YLR320W, strain mms22, stronger effect = lower value 0.946 | locus YLR330W, strain CHS5, stronger effect = lower value 1 | locus YLR342W, strain FKS1 (second series), stronger effect = lower value 0.958 | locus YLR342W, strain FKS1, stronger effect = lower value 0.976 | locus YLR357W, strain rsc2, stronger effect = lower value 1.01 | locus YLR370C, strain arc18, stronger effect = lower value 0.977 | locus YLR371W, strain rom2, stronger effect = lower value 0.993 | locus YLR384C, strain iki3, stronger effect = lower value 0.983 | locus YLR418C, strain cdc73, stronger effect = lower value 0.968 | locus YML016C, strain PPZ1, stronger effect = lower value 0.994 | locus YML032C, strain rad52, stronger effect = lower value 0.996 | locus YML120C, strain ndi1, stronger effect = lower value 0.983 | locus YML124C, strain tub3, stronger effect = lower value 0.982 | locus YMR058W, strain fet3, stronger effect = lower value 0.979 | locus YMR078C, strain ctf18, stronger effect = lower value 0.974 | locus YMR125W, strain sto1, stronger effect = lower value 0.997 | locus YMR129W, stronger effect = lower value 0.991 | locus YMR205C, strain PFK2, stronger effect = lower value 0.963 | locus YMR223W, strain ubp8, stronger effect = lower value 0.98 | locus YMR231W, strain pep5, stronger effect = lower value 0.986 | locus YMR263W, strain SAP30, stronger effect = lower value 0.99 | locus YMR307W, strain GAS1, stronger effect = lower value 1.16 | locus YNL067W, strain RPL9B, stronger effect = lower value 1.02 | locus YNL071W, strain lat1, stronger effect = lower value 0.977 | locus YNL128W, strain TEP1, stronger effect = lower value 1.02 | locus YNL153C, strain GIM3, stronger effect = lower value 1.01 | locus YNL183C, strain NPR1, stronger effect = lower value 0.897 | locus YNL209W, strain ssb2, stronger effect = lower value 0.985 | locus YNL233W, strain BNI4, stronger effect = lower value 0.994 | locus YNL248C, strain rpa49, stronger effect = lower value 0.991 | locus YNL250W, strain rad50, stronger effect = lower value 0.99 | locus YNL271C, strain bni1, stronger effect = lower value 0.989 | locus YNL298W, strain CLA4, stronger effect = lower value 0.981 | locus YNL307C, strain MCK1, stronger effect = lower value 0.982 | locus YNL322C, strain KRE1 (second series), stronger effect = lower value 0.978 | locus YNR049C, strain mso1, stronger effect = lower value 0.983 | locus YNR052C, strain pop2, stronger effect = lower value 0.989 | locus YOL006C, strain TOP1, stronger effect = lower value 0.98 | locus YOL012C, strain htz1 1.46 | locus YOL147C, strain pex11, stronger effect = lower value 0.997 | locus YOR001W, strain rrp6, stronger effect = lower value 0.98 | locus YOR061W, strain CKA2, stronger effect = lower value 0.996 | locus YOR069W, strain VPS5, stronger effect = lower value 0.998 | locus YOR070C, strain gyp1, stronger effect = lower value 0.989 | locus YOR080W, strain dia2, stronger effect = lower value 0.972 | locus YOR083W, strain WHI5, stronger effect = lower value 0.983 | locus YOR106W, strain vam3, stronger effect = lower value 0.982 | locus YOR136W, strain idh2, stronger effect = lower value 0.987 | locus YOR144C, strain elg1, stronger effect = lower value 0.977 | locus YOR184W, strain ser1, stronger effect = lower value 0.985 | locus YOR231W, strain MKK1, stronger effect = lower value 0.98 | locus YOR265W, strain rbl2, stronger effect = lower value 0.983 | locus YOR270C, strain vph1, stronger effect = lower value 0.941 | locus YOR290C, strain snf2, stronger effect = lower value 0.943 | locus YOR316C, strain cot1, stronger effect = lower value 0.984 | locus YPL051W, strain arl3, stronger effect = lower value 0.998 | locus YPL055C, strain LGE1, stronger effect = lower value 1.02 | locus YPL078C, strain atp4, stronger effect = lower value 0.989 | locus YPL106C, strain sse1, stronger effect = lower value 0.958 | locus YPL240C, strain hsp82, stronger effect = lower value 0.965 | locus YPL256C, strain CLN2, stronger effect = lower value 0.98 | locus YPR119W, strain clb2, stronger effect = lower value 0.975 | locus YPR141C, strain kar3, stronger effect = lower value 0.982 | locus YPR163C, strain tif3, stronger effect = lower value 0.992 | locus YPR167C, strain met16, stronger effect = lower value 0.981 | strain wtn01, stronger effect = lower value 0.99
